Screen size: about 370,000 compounds; about 3,100 (0.84%) were called active.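 The calls were made as follows: active = inhibition above the mean of compounds lying between control limits plus 3 SD, set per campaign (cut at about 8.5% in these data); inactive = the rest.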 The list comes from a sample in which actives are over-represented; it also holds similar structures and randomly drawn compounds.
Target: Disintegrin and metalloproteinase domain-containing protein 17 (Homo sapiens) (UniProt P78536)
Test: inhibition of ADAM17 peptide cleavage – biochemical, QFRET, primary screen (AID 720648);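 also: 0% = DMSO-only wells as the low control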
Conditions: recombinant ADAM17, EDANS/DABCYL FRET peptide cleavage; at 6.95 µM; hits give high values

Disintegrin and metalloproteinase domain-containing protein 17 (Homo sapiens), sequence (P78536 215-824 limits assumed): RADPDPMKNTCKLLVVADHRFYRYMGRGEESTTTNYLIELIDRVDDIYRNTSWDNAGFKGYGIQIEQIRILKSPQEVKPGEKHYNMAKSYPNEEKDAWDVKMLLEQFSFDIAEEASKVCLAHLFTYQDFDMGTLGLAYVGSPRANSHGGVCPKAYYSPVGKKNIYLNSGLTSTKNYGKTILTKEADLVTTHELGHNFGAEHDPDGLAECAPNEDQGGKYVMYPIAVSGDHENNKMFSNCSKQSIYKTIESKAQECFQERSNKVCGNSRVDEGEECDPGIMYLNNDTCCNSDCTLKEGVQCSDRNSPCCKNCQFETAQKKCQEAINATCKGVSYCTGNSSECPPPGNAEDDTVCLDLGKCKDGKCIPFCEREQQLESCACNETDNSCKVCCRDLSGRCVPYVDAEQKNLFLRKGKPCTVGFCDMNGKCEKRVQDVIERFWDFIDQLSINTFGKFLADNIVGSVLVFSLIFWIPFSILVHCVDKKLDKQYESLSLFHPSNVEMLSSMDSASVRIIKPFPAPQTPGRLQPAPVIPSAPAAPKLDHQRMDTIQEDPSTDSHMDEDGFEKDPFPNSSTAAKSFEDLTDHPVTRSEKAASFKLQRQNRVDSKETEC

inhibition, active:
C=CC(COCc1ccccc1)N(CC(=O)OC)S(=O)(=O)c1cc(Br)ccc1OC (configuration not stated) 9.3%, CCOc1ccccc1C1CC(c2cccc(NS(C)(=O)=O)c2)=NN1C(=O)c1ccccc1 (configuration not stated) 12.6%, CCC(C)(C)c1ccc(Oc2ccc(NC(=O)COC(=O)C3=COCCO3)cc2)cc1 15.7%, FC(F)(F)Oc1ccccc1C(c1nnnn1C1CCCCC1)N1CCN(C/C=C/c2ccccc2)CC1 (configuration not stated) 9.77%, CCOc1ccc(-n2c(SCC(=O)Nc3cc(C)c(NC(=O)c4ccccc4)cc3OC)nnc2-c2cccs2)cc1 10.6%, COc1ccc(S(=O)(=O)N2CCCCC2)cc1Br 9.21%, CN(C)c1ccc(NC(=O)NC2CCCCN(Cc3ccc(Cl)cc3)C2=O)cc1 (configuration not stated) 8.69%, O=C(CN1CCN(c2nc(-c3ccccc3)cs2)CC1)NCc1ccc2c(c1)OCO2 11.7%, C[C@@H]1CN([C@H](C)CO)C(=O)c2cc(-c3ccc(F)cc3)cnc2O[C@H]1CN(C)C(=O)c1ccc(F)cc1 11.7%, O=C(NCc1ccccc1)C1=C[C@@H](c2ccc(C(F)(F)F)cc2)C[C@@H](OCc2ccc(CO)cc2)O1 10.7%, CC(=O)Nc1ccc(S(=O)(=O)Oc2ccc(Br)cc2C(=S)N2CCOCC2)cc1 9.15%, COc1cc(NC(=O)CCS(=O)(=O)c2ccc3c(c2)oc(=O)n3C)cc(OC)c1 8.71%, CC1(Cc2cccc(C#N)c2)C(=O)Nc2ccc(-c3cccc(C(F)(F)F)c3)cc21 (configuration not stated) 11.2%, Cc1ccc(Cn2nnc3c(=O)[nH]c(C4CCN(S(=O)(=O)/C=C/c5ccccc5)CC4)nc32)cc1 8.9%, COc1ccc(CC(N)c2csc(NC(=O)NC(c3ccccc3)c3ccccc3)n2)cc1 (configuration not stated) 8.79%, Cc1ccc(C(=O)Nc2ccc(C)c(S(=O)(=O)N(C)C)c2)s1 9.87%, O=C(COc1ccc(Cl)cc1)N1CCN(c2cccc(C(F)(F)F)c2)CC1 13.9%

inhibition, inactive:
COc1ccc(C2(CNC(=O)Cc3ccc(OC)c(OC)c3)CCCC2)cc1 0.4%, O=C(NN1C(=O)C2C3C=CC(O3)C2C1=O)c1ccccc1 (configuration not stated) 0.75%, O=C(CCCCCN1C(=O)C2C3C=CC(C3)C2C1=O)Nc1ccccc1 (configuration not stated) 4.34%, CC(C)c1ccc(NC(=S)NC2CC3C=CC2C3)cc1 (configuration not stated) 1.36%, CCn1c(=O)n2n(c1=O)[C@@]1(C=C3CCCC[C@H]32)N=C(NC(=O)c2ccccc2)N(Cc2ccccc2)[C@H]1Cc1ccccc1 5.91%, CCn1c(SCC(C)=O)nc2sc3c(c2c1=O)CCCC3 -1.68%, C=C1C(C(C)C)N(C)C2=NC(c3ccccc3)CC(=O)N12 (configuration not stated) -5.62%, COc1ccc(-n2c(SCC(=O)Nc3ccccc3-c3ccccc3)nnc2-c2cccnc2)cc1 -1.39%, CCOC(=O)c1c(S(=O)(=O)Nc2cccc(Cl)c2)c(C)n(C)c1C -9.22%, CCN(C(=O)[C@@H](C1CC1)[C@@H](O)c1ccc2ccccc2c1)c1ccccc1 -1.62%, CCCCC(=O)NNC(=S)NC(=O)C(c1ccccc1)c1ccccc1 1.95%, COc1ccc(C(=O)C2CCCN(C(=O)c3cnsn3)C2)c(C)c1 (configuration not stated) -4.24%, O=C(CSc1nnc(-c2cccs2)n1Cc1ccco1)c1ccc2c(c1)OCO2 1.24%, Cc1ccc(-n2c(SCC(=O)Nc3cccc4ccccc34)nnc2-c2ccccn2)cc1 0.17%, Cc1ccc(C2CC(c3cccc(NS(C)(=O)=O)c3)=NN2S(C)(=O)=O)cc1 (configuration not stated) -2.2%, N#CCCN(C(=O)COC(=O)C1CCN(c2ccc(C(F)(F)F)cn2)CC1)c1ccc(F)cc1 -2.71%, O=C(NCc1cccs1)C1CCN(S(=O)(=O)c2ccccc2[N+](=O)[O-])CC1 1.09%, COc1ccc2c(c1)CN1CN(CCc3ccccc3)S(=O)(=O)CC21 (configuration not stated) -6.46%, CN(C)[C@H]1CCN(c2cccc3c2S(=O)(=O)N2CC[C@H](C2)O3)C1 -2.38%, CN[C@H]1C[C@H]2c3cc(N4CCOCC4)ccc3CCN2C[C@H]1[C@H](C)O -6.65%, CCCCN=C1N/C(=C\c2ccco2)C(=O)N1c1ccccc1 -3.3%, O=[N+]([O-])c1cc(S(=O)(=O)NCCc2ccccn2)ccc1Cl 0.55%, O=C(NC1CCCC1)C1CSCCS(=O)(=O)N1Cc1ccccc1 (configuration not stated) -0.05%, Cn1nc(C(F)(F)F)c2cc(C(=O)N3CCOCC3)sc21 -1.03%, Cc1ccc(C)c(-n2c(SCC(=O)O)nc3sc4c(c3c2=O)CCCC4)c1 0.43%, CC(NCc1ccco1)C(=O)N1CCCCC1 (configuration not stated) 0.39%, COc1ccc([N+](=O)[O-])cc1NCC(=O)c1ccc(C)cc1 0.13%, C=CCOc1ccc(/C=N/n2cncn2)cc1OC -11.9%, C[C@@H]1CN([C@H](C)CO)C(=O)CCCn2nncc2CO[C@@H]1CN(C)C(=O)OCc1ccccc1 -3.01%, Cc1ccccc1CS(=O)(=O)Cc1ccc(C(=O)Nc2ccc(Cl)cc2)o1 -7.43%, Cc1ccc(S(=O)(=O)N(C)CC(=O)NCCc2c[nH]c3ccccc23)cc1 0.52%, O=C(NC1CCC1)c1ccc(C#Cc2cccc(F)c2)c[n+]1[O-] -5.18%, CCN1C(=O)[C@H]2[C@@H](c3ccc(-c4ccc(OC)cc4)cc3)N[C@@](Cc3ccccc3)(C(=O)OC)[C@H]2C1=O -1.71%, CCC[C@H]1C(=O)CC[C@@]23CCCN2C(=O)CCC[C@@H]13 -0.61%, O=C(CSc1nnc(-c2ccccn2)n1-c1ccc(Cl)cc1)Nc1ccccc1-c1ccccc1 5.21%, C=CCN1C(=O)[C@H](CC(=O)NCCCN2CCCC2=O)[C@@]2(C(=O)OCC)CCCC=C12 -6.27%, COc1ccc(-c2cc(-c3nnc(SCc4ccc([N+](=O)[O-])cc4)n3N)[nH]n2)cc1 -2.61%, O=C(CCNS(=O)(=O)c1ccccc1C(F)(F)F)NCc1ccc2c(c1)OCO2 -0.25%, CN(C)c1ccc(NC(=S)N(CCc2ccccc2)C2CC(=O)N(c3c(Cl)cccc3Cl)C2=O)cc1 (configuration not stated) 2.09%, CCCCN1CCN(C(=O)c2ccc3c(c2)NC(=O)C(C)(C)O3)CC1 1.41%, CC(C)N1CCCCC(NC(=O)C(C)(C)C)C1=O (configuration not stated) -2.39%, COC(=O)C12C=C3CC(c4ccccc4)=C3C(=O)N1Cc1[nH]c3ccccc3c1C2 (configuration not stated) -5.87%, C/C(Cl)=C\Cn1c(Nc2cccc(C)c2)nc2c1c(=O)n(C)c(=O)n2C 1.3%, COc1ccc(C(=O)OCCN2CCN(C3CN(Cc4cn(Cc5ccccc5F)nn4)S(=O)(=O)C3)CC2)cc1OC (configuration not stated) -4.52%, Cc1cccc(OCCCC(=O)Nc2ccc(S(=O)(=O)N3CCCC3)cc2)c1 3.89%, CCCCn1nnnc1C(c1cccc(OC)c1OC)N1CCN(C/C=C/c2ccccc2)CC1 (configuration not stated) 3.3%, O=C(COC(=O)c1ccccn1)NNC(=O)c1ccc(Br)cc1 0.32%, CC1C(=O)N(Cc2cn(CC3CCCCC3)nn2)CCS(=O)(=O)N1Cc1ccc(-c2cccc(N(C)C)c2)cc1 (configuration not stated) -2.56%, C[C@H](C(=O)N(C)c1ccccc1)[C@@H](O)c1ccc2ccccc2c1 -5.59%, C[C@]12c3[nH]c4ccc(Cl)cc4c3CCN1C(=O)[C@@H](CC(=O)NCCCn1ccnc1)C[C@@H]2C(=O)N1CCOCC1 4.49%, O=C(CCS(=O)(=O)c1ccccc1)Nc1ccc(Cl)c(Cl)c1 5.76%, CC(=O)Nc1ccc(OC[C@@H](O)CN2CCC(C(O)(c3ccccc3)c3ccccc3)CC2)cc1 2.29%, C=CS(=O)(=O)N(Cc1nnn(Cc2ccccc2)c1Br)[C@H](C(=O)OC)C(C)C 2.02%, C[C@H](NC(=O)c1nc[nH]c1C(=O)NCC(=O)OC(C)(C)C)c1ccccc1 -0.12%, C[C@@H](NC(=O)c1ccccc1OCC(=O)Nc1ccc(I)cc1)C(=O)N(C)Cc1ccccc1 2.09%, CN(C)S(=O)(=O)c1cccc(NC(=O)COC(=O)c2cc(=O)[nH]c(=O)[nH]2)c1 0.24%, COC(=O)[C@]12C[C@H](CC(=O)NCc3ccccc3)C(=O)N(Cc3ccccc3)C1=C[C@H](COCc1ccccc1)O[C@@H]2C 1.65%, COc1cccc(NS(=O)(=O)c2ccc(-c3coc(C)n3)cc2)c1 0.72%, COc1ccccc1C(=O)CSc1nnc(-c2ccccn2)n1-c1ccccc1 -0.51%, C=C(C)C1CC23C(=O)C4(C(=O)c5ccccc5)C[C@@]5(C)CCC(CC2C1(C)C)(C4=O)C35OC (some centres not stated) -2.35%, CCCCOCCCNC(=O)C[C@H]1C[C@@]2(C(=O)OC)C(=C[C@H](C(C)(C)C)O[C@@H]2C)N(CCc2ccc(OC)c(OC)c2)C1=O 4.52%, N/C(Cc1ccc([N+](=O)[O-])cc1)=N\OC(=O)C1CCCCC1 -3.25%, COC(=O)[C@H](C(C)C)N1CCc2nnn(Cc3ccc(C)cc3)c2-c2ccccc2S1(=O)=O 2.97%, COC(=O)[C@]12C[C@H](CC(=O)N3CCN(C(=O)C4CC4)CC3)C(=O)N(CCC3=CCCCC3)C1=C[C@H](C(C)C)O[C@@H]2C1CC1 -8.05%, CCOC(=O)C1CCN(C(=O)C(C)(C)NC(=O)Nc2ccccc2Cl)CC1 -3.66%, COc1ccc(CCNC(=O)C(=O)NCc2ccccc2C)cc1OC -2.04%, CCOc1ccc(Oc2c(Cl)cnn(-c3ccc(C)cc3)c2=O)cc1 -4.44%, Cc1cc(NC(=O)CN2C(=O)NC(CCc3ccccc3)C2=O)no1 (configuration not stated) -0.8%, CCCNC(=O)C1CC(=O)N(c2ccc(OCc3ccccc3)cc2)C1 (configuration not stated) -1.62%, NC(c1csc(NC(=O)Nc2cccc(C(F)(F)F)c2)n1)C1CCCCC1 (configuration not stated) 3.01%, COC(=O)[C@]12C[C@H](CC(=O)N3CCOCC3)C(=O)N(Cc3ccc(Cl)cc3Cl)C1=C[C@H](COCc1ccccc1)O[C@@H]2C 0.56%, O=C(NC1CCCCN(Cc2cccc(C(F)(F)F)c2)C1=O)c1ccccc1I (configuration not stated) -0.37%, C=CCC[C@H](Cc1ccc(F)cc1)C(=O)OC[C@H](C)NC(=O)[C@H](CC=C)CC(=O)N(CCO)Cc1ccccc1 0.15%, CC(C)CNc1cccc2c1S(=O)(=O)N(Cc1cn(Cc3ccc(Cl)cc3)nn1)Cc1ccccc1O2 -4.11%, O=C(NC1CCC1)c1ccc(C#CC2CC2)cn1 -2.55%

Reference: PubChem BioAssay AID720648 (The Scripps Research Institute Molecular Screening Center, 2013)
